± gives the standard deviation.
Tests used:
Details in all cases: modulator concentration 10 µM
[1] = test system: RAW-Dual (murine macrophage reporter line); assay: NF-kB reporter (SEAP) activity fold change vs agonist alone; higher = enhanced NF-kB activity
In short: (§1)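 In 384-well plates holding 50 000 RAW-Dual murine macrophage reporter cells per well, compound at 10 μM final was pre-incubated for 1 hour at 37 °C, after which a PRR agonist was added overnight. Supernatant SEAP read with QUANTI-Blue at 620 nm absorbance reported NF-κB, and Lucia luciferase read with QUANTI-Luc luminescence reported IRF. Fold change values come from dividing each reporter signal by the mean of agonist-only control wells on the same plate, averaged over replicate plates with propagated errors.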

[2] = test system: RAW-Dual (murine macrophage reporter line); assay: IRF reporter (Lucia luciferase) activity fold change vs agonist alone; higher = enhanced IRF activity
In short: as §1

[3] = test system: RAW-Dual (murine macrophage reporter line); assay: viability score (confluency relative to resting cells, overnight) (fraction); higher = more viable, active = viable (0.7 or more)
In short: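 Two confluency masks, generated with IncuCyte software over all imaged wells, were applied to IncuCyte images of RAW-Dual macrophages. The cells, in 384-well plates, had been exposed overnight to 10 μM final compound. The viability score is confluency as a fraction of resting cells, and a compound met the cutoff only with both masks above 70% of resting cells.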

[4] = agonist: CpG ODN 1826 0.5 ug/mL

Structure (SMILES)	NF-kB reporter [1, 4]	NF-kB reporter ([1]; agonist: LPS 0.1 ug/mL)	NF-kB reporter ([1]; agonist: MPLA […])	IRF reporter ([2]; agonist: 3'3'-cGAMP 10 ug/mL)	IRF reporter ([2]; agonist: LPS 0.1 ug/mL)	IRF reporter ([2]; agonist: MPLA […])	viability score [3]
COc1ccc(-c2nc3cc(C4=NNC(=O)CC4C)ccc3[nH]2)cc1 (stereo unspecified)	2.4 ± 0.37	1.37 ± 0.23	1.14 ± 0.073	0.164 ± 0.057	1.07 ± 0.25	1.33 ± 0.12	0.775 (active)
O=C(c1ccc(-c2nc3ccccc3s2)s1)N1CCOCC1	1.08 ± 0.11	1.02 ± 0.15	1.16 ± 0.17	0.879 ± 0.06	1.19 ± 0.25	1.21 ± 0.44	0.964 (active)
CC(=O)Nc1ccc(S(=O)(=O)N2CCC(Oc3cc(C)nc(C)n3)C2)cc1 (stereo unspecified)	0.919 ± 0.039	0.923 ± 0.098	1.04 ± 0.092	0.998 ± 0.08	0.936 ± 0.12	0.983 ± 0.32	0.97 (active)
CC(C)N(C)CCOC(=O)C(C)(c1ccccc1)c1ccccc1	0.583 ± 0.047	1.03 ± 0.068	0.957 ± 0.11	0.902 ± 0.069	1.09 ± 0.12	0.965 ± 0.17	0.322 (inactive)
COc1cccc(N2CCN(C3CCN(CC4CCOCC4)CC3)CC2)c1	0.75 ± 0.078	1.03 ± 0.11	1.22 ± 0.17	0.901 ± 0.043	1.26 ± 0.23	1.42 ± 0.49	0.966 (active)
Brc1ccc(CN2C3=NCCCN3c3ccccc32)cc1.Cl	0.263 ± 0.023	0.826 ± 0.054	1.34 ± 0.092	0.735 ± 0.089	0.984 ± 0.049	0.905 ± 0.11	0.96 (active)
CC(C)N(C(=O)c1ccc(C(=O)NCc2ccc(S(N)(=O)=O)cc2)cc1)C(C)C	0.974 ± 0.057	1.07 ± 0.079	0.909 ± 0.072	0.961 ± 0.033	1.51 ± 0.12	1.21 ± 0.18	1 (active)
CC(=O)N[C@@H](CS)C(=O)O	1.1 ± 0.082	1.05 ± 0.096	1.04 ± 0.052	0.931 ± 0.065	0.982 ± 0.076	1.04 ± 0.087	0.995 (active)
CN1CCN(S(=O)(=O)c2ccc(-c3ccc(S(=O)(=O)N4CCN(C)CC4)cc3)cc2)CC1	0.865 ± 0.048	1.06 ± 0.074	0.955 ± 0.06	1.04 ± 0.043	1.45 ± 0.15	1.1 ± 0.098	0.999 (active)
Cc1c(OCc2ccc(Cl)cc2)ccc2c(C(F)(F)F)cc(=O)oc12	0.758 ± 0.059	0.94 ± 0.048	1.11 ± 0.17	0.802 ± 0.042	1.06 ± 0.062	1.07 ± 0.094	1.02 (active)
CCOc1cc2ncc(C#N)c(Nc3ccc(OCc4ccccn4)c(Cl)c3)c2cc1NC(=O)/C=C/CN(C)C	0.161 ± 0.007	0.781 ± 0.075	0.907 ± 0.092	0.694 ± 0.032	1.46 ± 0.26	1.56 ± 0.57	0.977 (active)
O=C(Cc1ccc(Cl)cc1)Nc1ccc2oc(-c3c(F)c(F)c(F)c(F)c3F)nc2c1	0.931 ± 0.097	0.882 ± 0.12	0.696 ± 0.059	0.698 ± 0.028	1.32 ± 0.12	1.07 ± 0.11	1.01 (active)
C=C(CC)C(=O)c1ccc(OCC(=O)O)c(Cl)c1Cl [Prestw-259]	0.596 ± 0.14	0.588 ± 0.077	0.722 ± 0.049	0.563 ± 0.02	1.85 ± 0.21	1.53 ± 0.17	0.953 (active)

Source: the supplement of paper PMC10646978
